Our source for the INHIBITION values is ChEMBL document CHEMBL4513216, “Probing the Open Global Health Chemical Diversity Library for Multistage-Active Starting Points for Next-Generation Antimalarials” (ACS Infect Dis, 2020).

About 2,100 (3.2%) of roughly 65,000 compounds showed an effect of 50% or more. The median lay at about -52%. This is one part of a sample in which strong results are shown more often than they occur.

This assay concerns Plasmodium falciparum. Put plainly: Screen against P. falciparum Asexual Blood Stage (ABS), at 5uM. Type of assay: functional, Dd2. The conditions noted are these: tested at 5 uM.
As for `COc1ccc(C2SCC(=O)Nc3ccsc32)cc1` (stereo unspecified), the INHIBITION was -71.1%. With `O=C(Cc1cccnc1)N1C[C@@H]2CC[C@H]1CN(Cc1ccc(F)cc1)C2` the figure was -13.8%; with `Cc1nn(C)c(C)c1CCn1cncc1-c1ccc2c(c1)CC(C)N2C` (stereo unspecified), 82.6%. With `CCCS(=O)(=O)N1CCOC2(CCCN(Cc3ccccn3)C2)C1` (stereo unspecified) the figure was -21.2%. With `CC(O)c1cccc(Nc2nc(NCCO)c3ccccc3n2)c1` (stereo unspecified) the figure was 89.4%; with `Fc1cnc(N2CCO[C@H]3CN(CC4CCCCC4)C[C@H]32)nc1`, 34.2%. As for `Cc1nn(C)c(C)c1C(C(=O)O)N1CC=C(c2ccccc2)CC1` (stereo unspecified), the INHIBITION is -74.2%. Regarding `CCCN1CCN(C(=O)c2ccc(Cl)cn2)[C@H]2CS(=O)(=O)C[C@H]21`, the INHIBITION is -54.2%.

For the molecule `CN1CCO[C@@H]2CN(C(=O)c3ccc4ncccc4c3)CC[C@@H]2C1`, the INHIBITION worked out at -46.1%. In the case of `Cc1ccc(CN2C[C@@H]3CCN(Cc4cccnc4)C(=O)[C@H]3C2)s1`, the INHIBITION is on record as -93.5%. For `CN1CCCC1c1cccc(Cc2ccc(F)cc2)n1` (stereo unspecified) the value was 62.1%; for `Cn1cccc1C(=O)N1CCN2C[C@H](Oc3cccnc3)C[C@H]2C1`, 30.4%. For `COc1cc(OC)c(C2SCC(=O)Nc3n[nH]cc32)cc1OC` (stereo unspecified) the value was -189%. With `CNC(=O)CN1CCOCC2(CCCN(Cc3cccnc3)C2)C1` (stereo unspecified) the figure was -8.58%.

Regarding `NC(=O)CN1CCCN(C(=O)Cc2ccc3c(c2)OCCO3)CC1`, the INHIBITION is given as -57.5%. In the case of `CCN1CCCC(CNC(=O)C2(c3cc(C)cc(C)c3)CCC2)C1` (stereo unspecified), the INHIBITION was determined as 75.8%. With `CCN(C(C)c1cccc(O)c1)S(=O)(=O)c1cccnc1` (stereo unspecified), the INHIBITION came to 76.6%. For the molecule `Cc1cccc(CN(Cc2ccc(C)o2)C2CC(C)(C)NC(C)(C)C2)n1`, the INHIBITION is listed as 77.4%.

As to `Cc1cc(CN2C[C@@H]3CN(Cc4ccsc4)CCO[C@@H]3C2)no1`, the INHIBITION was -101%. With `CN1CCN(Cc2ccoc2)Cc2cccnc21` the figure was -116%. With `CN(C)C(=O)CN1CCOCC2(C1)CN(c1ncccn1)CCO2` (stereo unspecified) the figure was -97%; with `CCN(C)C[C@@H]1CN(Cc2cccc(Cl)c2)C[C@@H]1CO`, 83.6%.

For `CN(C)CCN1CCCC12CCN(C(=O)c1ccncc1)CC2`, the INHIBITION is -98.9%. Turning to `Cc1ccc(-n2cnnn2)cc1NCC(=O)Nc1ccccc1Cl`, the INHIBITION was 79.3%. For `COCCN1CCC2(CC1)CC(NCc1ccc(C)s1)c1ccccc12` (stereo unspecified) the value was 77.2%. For `COc1nc(N2CCNCC2)ncc1Br` the value was 23.8%; for `CC(Cn1ccnc1)NCc1n[nH]c2c1CCC2` (stereo unspecified), -33%. On to `c1cnc(NC[C@H]2OC[C@@H]3CCN(Cc4ccsc4)C[C@@H]32)nc1`, for which the INHIBITION came to -30.5%. Take `Cc1ccc(CN2C[C@@H]3CN(c4ncc(F)cn4)C[C@@H]3C2)cc1`: the INHIBITION was found to be -37%. For `COc1c(Br)cc(Br)cc1CNC(C)Cn1cccn1` (stereo unspecified) the value was 17.9%; for `O=C(COc1cccc(F)c1)N1C[C@@H](O)[C@H](N2CCCC2)C1`, -133%; for `c1ccc(CN2C[C@@H]3COC[C@]3(COCC3CCOCC3)C2)nc1`, -61.3%. Take `COc1ccc(CC(=O)N2CCN(Cc3ccco3)C[C@@H]2C)cc1OC`: the INHIBITION is -135%. With `N[C@H]1CN(CCCOc2ccccc2)C[C@@H]1C1CC1` the figure was 86.8%; with `Cc1csc(CN2CC[C@H]3C[C@H](c4ccncn4)O[C@@H]3C2)n1`, -50.8%. For `O=C(c1ccco1)N1C[C@H]2CCCN(Cc3ccncc3)[C@H]2C1` the value was -19.6%. For the molecule `CCC[C@H]1CN(S(=O)(=O)c2ccc(CC)s2)C[C@@H]1N`, the INHIBITION is 75.8%. Turning to `COc1cccc(CNCc2ccc(F)cc2Cl)c1O`, the INHIBITION turned out to be 79.5%. Turning to `Cc1nnc(N2CC[C@@]3(O)CCNC[C@H]3C2)c2ccccc12`, the INHIBITION was -14.9%. With `COc1ccc(C(=O)C2CCCN(Cc3ccncc3)C2)c(OC)c1` (stereo unspecified) the figure was -17.9%.

Consider `CC(Cn1cccn1)NCc1nc(-c2cccs2)no1` (stereo unspecified), for which the INHIBITION was -230%. For `O=C1CSC(c2ccc3c(c2)OCO3)c2cnn(C3CCCCC3)c2N1` (stereo unspecified) the value was -33%. For `O=C1C[C@H]2[C@@H](CCN2Cc2ccccn2)N1CCN1CCOCC1`, the INHIBITION is 27.7%. For `Cc1cccc(CN2CC[C@H]3C[C@@H](C)O[C@@H]3C2)n1`, the INHIBITION is on record as -46.7%. On to `Cc1noc([C@@H]2C[C@H]3OCC[C@H]3N(C(C)C)C2)n1`, for which the INHIBITION is given as -89.1%.

`O=C(Cc1ccc(F)cc1)N1CCN(CC(O)c2ccccc2)CC1` (stereo unspecified): the INHIBITION amounted to -18%. For `CN1CCOCC2(CCCN(C(=O)Cc3ccncc3)C2)C1` (stereo unspecified) the value was -195%; for `CNC(=O)CN1CCO[C@H]2CN(C(=O)c3ccncc3F)C[C@H]21`, -74.6%; for `Cc1cccc(CN2C(=O)C[C@H]3[C@@H]2CCN3Cc2cccs2)n1`, -76.6%. For `CC(C)Cc1ncc2c(n1)CN(C(=O)c1ccc(CN3CCCC3)o1)C2` the value was 70.3%.

On to `Cc1ccc(Cl)cc1N1CCC(CNC(=O)CCn2ccnc2)C1` (stereo unspecified), for which the INHIBITION is listed as 84.2%. With `CN1CCC(NCC(O)c2cccc(OCc3ccccc3)c2)CC1` (stereo unspecified) the figure was 90.7%. For `CC(Cn1cncn1)NCc1csc2c1CCCC2` (stereo unspecified) the value was -42.7%; for `c1cncc(CN2CCO[C@@H]3CN(Cc4ccoc4)CC[C@@H]3C2)c1`, 30.1%. For `O=C(NC[C@H]1C[C@@H]2CCN1C[C@@H]2CN1CCOCC1)Nc1ccccc1` the value was -40.4%; for `Cc1ccc(CN2C[C@@H]3[C@@H](C2)OCC(=O)N3Cc2ccncc2)s1`, 3.28%; for `O=C(O)CN1CCC(F)(F)C2(CCN(c3ccccn3)C2)C1` (stereo unspecified), -77.3%.

Regarding `CC(C)C[C@H](N)COc1cccc(F)c1Oc1ccc(Cl)cc1`, the INHIBITION is listed as 86.5%. With `O=C(c1nn(-c2ccccc2F)cc1O)N1CCC2(CC1)OCCO2` the figure was -12.3%; with `CCN(C)c1nccc(N2CCN[C@H]3CS(=O)(=O)C[C@H]32)n1`, -58.4%; with `O=C(C[C@@H]1COC[C@H]2CN(Cc3cccnc3)C[C@@H]12)N1CCCC1`, -133%. Take `Cc1cccc2cc(CN3CCCN4CCC[C@H]4C3)c(=O)[nH]c12`: the INHIBITION was -45.3%. Regarding `Cc1cc(F)ccc1N1CCC(N2C[C@@H](CN(C)C)[C@@H](CO)C2)CC1`, the INHIBITION is on record as 92.6%. For `CC(C)CN1CC[C@@H]2[C@@H]1CCN2C(=O)N(C)C` the value was -67.2%. On to `CN(Cc1cc(F)cc2cccnc12)CC1CCN(CCO)CC1`, for which the INHIBITION was determined as 84.7%.

Take `Cc1noc(C)c1CN1CC[C@H]2C[C@H](c3ccncn3)O[C@@H]2C1`: the INHIBITION was -66.9%. Consider `O=C1N(c2cccnc2)CCC12CCCN(Cc1ccco1)C2` (stereo unspecified), for which the INHIBITION is recorded as -5.52%.

In the case of `Cc1ccc(OCC(=O)N2CCN[C@H]3CS(=O)(=O)C[C@H]32)cn1`, the INHIBITION is reported as -103%. Take `Cn1ccc(CN2CCCC23CCNCC3)n1`: the INHIBITION was -53.7%. Regarding `c1cnc(N2CCOCC3(CCCN(Cc4cc[nH]n4)C3)C2)nc1` (stereo unspecified), the INHIBITION was -63.1%. For `NC(=O)CN1CCCN(C(=O)COc2cccc(F)c2)CC1` the value was -58.7%; for `COCCN1C[C@@H]2[C@@H](OC)CCN(Cc3cccc(C)n3)[C@@H]2C1`, -1.19%; for `Cc1c(CNC2CCN(c3ccccc3OC(F)F)C2)cnn1C` (stereo unspecified), 71%. With `Cc1cc(C)c2cc(CNC3CCCCC3)c3nn(C)c(=O)n3c2c1` the figure was 79.7%; with `CN1CCCC2(CCN(C(=O)c3ccncc3)C2)C1` (stereo unspecified), -62%. For `CN1CCN(c2ccccc2CNC(=O)Cc2ccccc2F)CC1`, the INHIBITION was 77%.

`COc1cccc(C2=CCN(CCN3CCOC3=O)CC2)c1`: the INHIBITION is listed as -8.54%.

`O=C1N(c2ccsc2)CCC12CCCN(Cc1cccnc1)C2` (stereo unspecified): the INHIBITION was -28.4%. As for `Fc1cnc(N2CCO[C@H]3CN(CC4CCC4)C[C@H]32)nc1`, the INHIBITION is listed as -80%. For `CC(C)N1CCCC(Cc2nccnc2Cl)CC1` (stereo unspecified) the value was -7.14%; for `CN(C)C(=O)CN1CCO[C@H]2CN(c3ccccn3)C[C@H]21`, -57.3%.

On to `Cc1cc(N(C)C)nc(N2CCCC2c2cccnc2)n1` (stereo unspecified), for which the INHIBITION was -15.1%. In the case of `Fc1cccc(Nc2nc(N3CCCC3)nc3c2CNCC3)c1`, the INHIBITION is on record as 84.3%.

As to `Fc1ccc(Sc2ccccc2CNC2=NCCN2)cc1`, the INHIBITION was found to be 80.4%. With `Cc1cccc(CO[C@@H]2CC[C@H]3[C@H]2OCCN3Cc2ccoc2)n1` the figure was -50.4%; with `c1cncc(N2CCOCC3(CCCN(Cc4cccs4)C3)C2)c1` (stereo unspecified), 55.5%; with `CN(C)c1cc(C2CCCNC2)ccn1` (stereo unspecified), -11.8%.

For `CN1CC[C@H]2[C@H](C[C@@H](CN3CCCC3)N2c2nccs2)C1`, the INHIBITION is 73.7%. For `CC(C)c1nc(N2CCN3CCCC3C2)c2cnn(C)c2n1` (stereo unspecified), the INHIBITION was found to be 12.9%.

On to `c1cc(CNCc2ccnc(N3CCCC3)c2)c2c(c1)OCCCO2`, for which the INHIBITION is reported as -20.5%. As to `Fc1ccc2c(c1)C1(CCNCC1)CC2NC1CC1` (stereo unspecified), the INHIBITION worked out at 83%.

As to `N#Cc1cccc(S(=O)(=O)Nc2c(F)cccc2N2CCCC2)c1`, the INHIBITION is 74.1%. As to `c1cnc(N2CCO[C@H]3CN(CC4CCOCC4)C[C@H]32)nc1`, the INHIBITION is -125%. For `COc1ccccc1C1(CNCc2ccc(C#N)cc2)CCOCC1` the value was 76.6%. In the case of `Cc1ccc(N2CCO[C@H]3CN(Cc4cnn(C)c4)C[C@H]32)nn1`, the INHIBITION was found to be 7.68%. Turning to `CO[C@@H]1CC[C@H]2[C@H]1OCCN2CC1CCOCC1`, the INHIBITION is listed as -21.2%.

Regarding `Cn1cc(CN2CCCC(CCc3ccccc3C(F)(F)F)C2)cn1` (stereo unspecified), the INHIBITION was 87.9%. With `CN(Cc1cccc(F)c1)C(=O)CN1CCCC1CCc1ccccc1` (stereo unspecified), the INHIBITION worked out at 75%. Consider `Cc1cc(C)nc(C2CCCNC2)n1` (stereo unspecified), for which the INHIBITION was -66.3%. In the case of `O=C(N1CCOCC1)N1CCC2(CCNC2)C1` (stereo unspecified), the INHIBITION amounted to -12.3%.

For the molecule `Cc1cnc(N2CCc3c(cnc(C)c3C(=O)O)C2)nc1`, the INHIBITION is recorded as -89.7%. `COCC(C)NC(=O)c1cn(C(C)(C)C)c2ncccc12` (stereo unspecified): the INHIBITION is recorded as -120%. Turning to `CCc1ccccc1Nc1noc2c1CN(C(=O)CCOC)CC2`, the INHIBITION came out at 85.1%. With `CCC(C(=O)N1CCCSCC1)N1CCCC1=O` (stereo unspecified) the figure was -76.1%; with `Cc1cc(CN2C[C@@H]3COC[C@]3(CN(C)C)C2)no1`, -59%.

On to `CN(C)C(=O)C1OC2(CCNCC2)c2ccccc21` (stereo unspecified), for which the INHIBITION is given as -73%.
